# Screening data: PubChem, National Center for Advancing Translational Sciences (NCATS)
# ALOX12 inh: inhibitors of human 12S-lipoxygenase ALOX12; P18054; purified 12hLO, xylenol orange hydroperoxide absorbance; Potency, µM (top dose mostly 108 µM), inactives show top-dose activity change, negative = inhibition, usual class: inhibitors; 580,000 compounds, 1.1% hits; further: potency means the concentration at half of the fitted maximal effect; on the % scale 0 is the no-effect control and ±100 the full control effect
#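 Purified human 12hLO at 150 nM in 25 mM Hepes, 0.01% Triton X-100, pH 7.0, preincubated 15 min at room temperature with compound. Reaction started with 40 uM arachidonic acid, 30 min at room temperature. Hydroperoxide measured by Fe-xylenol orange, 573/405 nm absorbance ratio.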
# Pol iota inh: DNA polymerase iota (human) inhibition; Q9UNA4; Pol iota fluorescent replication assay, 10 min; Potency, µM (titrated, usually from 115 µM), without a hit: at the top dose activity, negative = inhibition, actives largely listed as inhibitors; 390,000 compounds, 1% hits; AID 588590; further: potency means the concentration at half of the fitted maximal effect
#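 Pol iota at 10 nM preincubated 15 min with compounds at room temperature; reaction started with fluorescent substrate, 50 nM final. Fluorescence read kinetically at 0 and 10 min; buffer-only wells as negative control.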
# PI5P4Ka inh: inhibitors of human PI5P4K alpha; P48426; PI5P4Kalpha enzyme, ADP-Glo luminescence, 60 min; hits give low values; max response, %; 330,000 compounds, 1.2% hits; AID 652105; active means max response of -50% or lower; inconclusive means between -30% and -50%; inactive means -30% or higher; further: value at the top dose of about 77 µM; on the % scale 0 is the no-effect control and ±100 the full control effect
#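 Enzyme plus substrate dispensed, test compounds pinned in, then ATP (5 microM final) added. After 60 min at RT, ADP-Glo reagent 1 for 45 min and reagent 2 for 30 min preceded luminescence imaging.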
# Pol kappa inh: inhibitors of human DNA polymerase kappa; Q9UBT6; purified Pol kappa, fluorescent DNA synthesis assay, 10 min; Potency, µM (top dose mostly 107 µM), without a hit: at the top dose activity, negative = inhibition, actives largely listed as inhibitors; 400,000 compounds, 0.53% hits; AID 588579; further: potency means the concentration at half of the fitted maximal effect; on the % scale 0 is the no-effect control and ±100 the full control effect
# Target sequence (Q9UBT6 whole entry, looked up): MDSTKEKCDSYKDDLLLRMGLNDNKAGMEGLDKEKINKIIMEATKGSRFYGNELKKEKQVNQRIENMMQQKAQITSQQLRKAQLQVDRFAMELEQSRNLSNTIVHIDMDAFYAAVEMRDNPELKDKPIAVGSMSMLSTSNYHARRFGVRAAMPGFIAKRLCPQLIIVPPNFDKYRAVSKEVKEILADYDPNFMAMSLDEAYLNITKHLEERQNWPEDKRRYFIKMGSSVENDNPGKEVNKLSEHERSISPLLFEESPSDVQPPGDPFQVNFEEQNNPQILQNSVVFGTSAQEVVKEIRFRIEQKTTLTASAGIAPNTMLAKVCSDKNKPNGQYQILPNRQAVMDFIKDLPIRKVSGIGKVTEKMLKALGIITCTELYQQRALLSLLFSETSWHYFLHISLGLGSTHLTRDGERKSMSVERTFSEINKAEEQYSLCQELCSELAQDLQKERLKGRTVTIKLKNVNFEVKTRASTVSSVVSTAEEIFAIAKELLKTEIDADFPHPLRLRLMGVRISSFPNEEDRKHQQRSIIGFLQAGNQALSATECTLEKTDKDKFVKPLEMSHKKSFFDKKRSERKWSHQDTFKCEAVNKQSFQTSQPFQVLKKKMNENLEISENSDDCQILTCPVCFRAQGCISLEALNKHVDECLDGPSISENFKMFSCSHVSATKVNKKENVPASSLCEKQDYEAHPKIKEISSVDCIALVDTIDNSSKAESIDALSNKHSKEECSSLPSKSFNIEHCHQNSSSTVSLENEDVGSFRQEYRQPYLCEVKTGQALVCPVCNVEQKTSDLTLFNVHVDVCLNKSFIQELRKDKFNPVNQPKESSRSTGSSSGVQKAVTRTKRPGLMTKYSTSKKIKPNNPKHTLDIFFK
#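 Here, compound and 10 nM enzyme are combined for 15 min at room temperature; adding 50 nM substrate (final) starts DNA synthesis, tracked by fluorescence at 0 and 10 min against buffer-only wells.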
# Pol beta inh: blocks human DNA polymerase beta activity. Pol beta primer extension/strand displacement, fluorescence kinetic. Potency, µM (series often up to 114 µM), inactives show at the top dose activity change, negative = inhibition, hits mostly inhibitors. 340,000 compounds, 1.3% hits; further: potency means the concentration at half of the fitted maximal effect; on the % scale 0 is the no-effect control and ±100 the full control effect
#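 Human Pol beta at 10 nM; strand-displacement substrate 50 nM final. Compound exposure 15 min at room temperature before start, reaction 10 min at room temperature.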
# POLH inh: DNA polymerase eta (human) inhibition; Q9Y253; recombinant Pol eta, fluorescent DNA replication assay; Potency, µM (titrated, usually from 114 µM), for inactives: at the highest dose activity change, negative = inhibition, actives largely listed as inhibitors; 390,000 compounds, 1.2% hits; further: potency means the concentration at half of the fitted maximal effect; on the % scale 0 is the no-effect control and ±100 the full control effect
#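 Pol eta at 10 nM preincubated with compounds 15 min at room temperature; reaction started with fluorescent substrate (50 nM final) and read kinetically at 0 and 10 min.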
# * marks the source's active call; other numbers are inactive results; ? = inconclusive; / = no result given; [ ] = dose if it differs, or a comment. Most compounds without a hit are left out; they make up all but 2.9% or so of the library. Unless noted, the call rests on the fitted dose curve; in most records, active means well fitted inhibition curve with a large enough effect; inconclusive means small, poorly fitted or top-dose-only effect, or another doubt; inactive means no such curve, though single readings can be large or run the other way.
SMILES,ALOX12 inh,Pol iota inh,PI5P4Ka inh,Pol kappa inh,Pol beta inh,POLH inh
CCCc1cc(=O)[nH]c(SC(C)C(=O)NC(=O)NC2CCCCC2)n1 (centres undefined),15%,/,/,/,/,/
O=S(=O)(c1ccc2nc(NC3CCCCC3)ccc2c1)N1CCCC1,11µM*,/,/,/,/,/
O=C(Nc1cc(F)cc(F)c1)c1cnc2ccccc2n1,-1%,/,/,/,/,/
Cc1ccn2c(=O)nc(SCC(=O)Nc3ccc4c(c3)OCO4)nc2c1,-10%,35µM*,?,-24%,/,?
COc1ccccc1CNCc1ccc(C)cc1,1µM*,-8%,-3,22%,11%,-15%
COc1ccc(-c2cc(=O)[nH][nH]2)cc1OC,-1%,1.3µM*,/,-3%,37%,-17%
CC1=C(C(=O)Nc2ccccc2C(=O)NC(C)Cc2ccco2)SCCO1 (centres undefined),-3%,/,/,/,/,/
CC(=O)N1CCC2(CC1)OC(=O)C(C)=C2C(=O)NCCN1CCOCC1,32%,/,/,/,/,/
COc1ccc(C(=O)c2sc(Nc3cc(Cl)ccc3C)nc2N)cc1OC,-26%,?,/,-17%,28µM*,-16%
Cc1ccc(C23CC4CC(CC(C(=O)Nc5ccccc5Br)(C4)C2)C3)cc1,-2%,/,/,/,/,/
Oc1c(C=Nc2ccc(Cl)c(C(F)(F)F)c2)ccc2ccccc12,-22%,/,/,/,/,/
Cc1noc(C)c1C(=O)N1CCC2(CC1)CN([S+](C)(=O)[O-])Cc1ccccc1O2,9%[6.33 µM],/,/,/,/,/
COc1ccc(S(=O)(=O)N2Cc3ccccc3CC2C(=O)Nc2ccc3c(c2)OCO3)cc1 (centres undefined),0%,13%,-9,-1%,7%,-15%
COc1ccc(C(=O)Oc2cc(/C=N/NC(N)=S)ccc2OC)cc1,32µM*,7%,-7,0%,9%,1%
CC1=CC(=O)C=CC1=Nc1ccc(N(C)C)cc1,7.9µM*,/,-95*,/,/,/
O=[N+]([O-])c1ccc(C[n+]2cccc3ccc4cccnc4c32)cc1,0%,77%,-58*,3%,?,-25%
CC(C)=CC(=O)O,9%[176 µM],/,/,/,/,/
Cc1noc(C)c1-c1nccc(-n2ccnc2)n1,45µM*,/,/,-7%[60.1 µM],/,/
Cc1ccc(Cc2c(-c3ccccc3)nc3ccc(Br)cn23)cc1,6.3µM*,/,0,/,/,-3%
CCOC(=O)c1oc2ccccc2c1CN1CCN(C)CC1,35µM*,-7%,3,3%,-27%,-12%
COc1ccc(Nc2nc(-c3cc4cccc(OC)c4oc3=O)cs2)cc1,-20%,3%,-12,-4%,-12%,-6%
CCS(=O)(=O)NCC1(COc2ccc(S(C)(=O)=O)cc2)C[C@@H](O)[C@@H](O)C1 (some centres undefined),13µM*,/,/,/,/,/
COc1ccc(C2=C(O)C(=O)N(CCc3ccccc3)C2c2ccc(C(=O)O)cc2)cc1 (centres undefined),18µM*,/,/,/,/,/
Cc1ccc(NC(=O)Nc2c(NC3CCCCC3)c3ccccc3oc2=O)cc1,-12%,/,/,/,/,/
O=C(Nc1ccccc1)c1ccc2c(c1)OCCN(c1ccccc1)C2,8%[176 µM],/,/,/,/,/
O=C(Cn1ncc2c3ccccc3n(Cc3cccc(Cl)c3)c2c1=O)NCc1cccs1,?,?,/,-27%,25µM*,-17%
CCc1cccc2c(C(=O)Cn3nnc(-c4ccccc4C)n3)c[nH]c12,20%,/,/,/,/,/
Cc1ccc(N2C(=O)/C(=C/c3ccco3)SC2=S)cc1,18µM*,?,2,?,?,-23%
COc1ccc(Cl)cc1-c1n[nH]c(=S)n1C1CCCCC1,40µM*,12%,-5,-5%,0%,-1%
